Data taken from PubChem BioAssay (Tox21).
Inconclusive results are not listed. Calls of active or inactive are those of the source. The call rests on the fitted dose curve.

Assay: qHTS assay to identify small molecule antagonists of the sonic hedgehog signaling (Shh) pathway (AID 1259369); further: nearly all actives have a fitted effect of over 45% in size
Conditions: NIH/3T3 Gli1-Luc reporter, Shh antagonist, luminescence 24 h; series mostly up to 92.4 µM; activity change, negative = inhibition: at the top concentration
Excerpt: U.S. Tox21 Program National Center for Advancing Translational Sciences [NCATS] NIH Chemical Genomics Center [NCGC] U.S. Environmental Protection Agency [EPA] National Institutes of Environmental Health Sciences [NIEHS] National Toxicology Program [NTP] U.S. Food and Drug Administration [FDA] Tox21 Assay Overview: The sonic hedgehog (Shh) pathway is essential for normal embryonic development. Dysregulation of the Shh pathway can cause severe developmental defects in organs. Therefore chemicals that interfere with the pathway are potential developmental toxicants. A cell line designated 3T3Gli1-Luc (DMB/OARSA/CFSAN/FDA, Laurel, MD), a NIH/3T3 derived clone containing stably integrated Gli1-Luc reporter is used to detect chemical interference of the Shh pathway, by changes in the expression of the firefly Luc gene under the control of the Gli1 transcriptional response element. This cell line was used to screen Tox21 libraries for identifying and prioritizing the potential developmental toxicants that interfere Shh pathway. Conditioned medium-stimulated mode was used to screen for chemicals inhibiting Shh signaling.
Tox21 Assay Protocol Summary: 3T3 Gli1-Luc cells were dispensed at 2,000 per well in 5uL of culture medium into white solid bottom 1536-well plates (Greiner Bio-One, Monroe, NC) using a Multidrop Combi (Thermo Scientific, Waltham, MA) dispenser. The assay plates were incubated at 37 C and 5% CO2 for 4hr, and then 23nL of compounds dissolved in DMSO and positive control were transferred using a Pintool station (Wako, San Diego, CA). The compound transfer was followed by the addition of 1ul conditioned medium or assay buffer using two separate tips of Flying Reagent Dispenser (FRD, Aurora Discovery, San Diego, CA). The assay plates were incubated at 37C and 5% CO2 for 24hr. For luciferase read, 4uL of Amplite Luciferase reporter gene assay reagent (AAT Bioquest, Inc. Sunnyvale, CA) was added to each well of the assay plates using FRD and incubated at room temperature for 30min. The luminescence signal was measured using a ViewLux plate reader (Perkin Elmer, Shelton, CT).
On the % scale 0 is the no-effect control and ±100 the full control effect; potency means the concentration at half of the fitted maximal effect.

Row | Structure (SMILES) | activity change, negative = inhibition | Potency
1 | C=CC(=O)CCCCC | 0.589% (inactive) | –
2 | CCCCOC(=O)C(C)O (stereo not given) | 3.19% (inactive) | –
3 | N[C@@H](Cc1ccc(O)cc1)C(=O)O | 29.1% [at 8.39 µM] (inactive) | –
4 | CC(O)COC(C)(C)C (stereo not given) | 2.18% (inactive) | –
5 | OCC1(CO)COCOC1 | 14.1% (inactive) | –
6 | OCC1CCC(CO)CC1 (stereo not given) | 15.9% (inactive) | –
7 | CCO[Si](CC)(OCC)OCC | 0% (inactive) | –
8 | COc1c2occc2c(OC)c2c(=O)cc(C)oc12 | – | 11.9 µM (active)
9 | CCC(=O)c1c(O)cc(O)cc1O | 31.7% [at 42.5 µM] (inactive) | –
10 | O=C1CCC(=O)N1Cl | 9.98% (inactive) | –
11 | CC(=O)CCc1ccc(OC(C)=O)cc1 | 0% (inactive) | –
12 | Cc1cccc(Cl)c1 | 0% (inactive) | –
13 | C=CCCCC | 0.299% (inactive) | –
14 | O=C1c2ccccc2C(=O)c2cc(Cl)ccc21 | 20.2% [at 8.39 µM] (inactive) | –
15 | C=CC(=O)OCC1CCCO1 (stereo not given) | 0% (inactive) | –
16 | CCC/C=C(\C=O)CC | 14.7% (inactive) | –
17 | C[C@@H](O)C(=O)O | 16.7% (inactive) | –
18 | CCC(C)OC(C)CC (stereo not given) | -2.5% (inactive) | –
19 | NCc1ccc(S(N)(=O)=O)cc1 | 16.1% [at 42.5 µM] (inactive) | –
20 | Cc1cc(-c2ccccc2)nnc1NCCN1CCOCC1 | 16.8% [at 42.5 µM] (inactive) | –

Row | Structure (SMILES) | activity change, negative = inhibition | Potency
21 | O=C(CCCl)NCCc1ccccc1 | 30% [at 42.5 µM] (inactive) | –
22 | CC1(C)Oc2ccc(C#N)cc2[C@@H](N2CCCC2=O)[C@@H]1O | 16.4% [at 42.5 µM] (inactive) | –
23 | Cc1c(NC(=O)c2cccnc2)c(=O)n(-c2ccccc2)n1C | 8.01% [at 42.5 µM] (inactive) | –
24 | O=C(O)[C@H](O)c1ccccc1 | 0.148% [at 42.5 µM] (inactive) | –
25 | O=C(O)CONC(=O)c1ccccc1 | 0% (inactive) | –
26 | Nc1nc(-c2ccccc2)c(Br)c(=O)[nH]1 | 7.79% [at 42.5 µM] (inactive) | –
27 | Cn1c(=O)c2c(ncn2CCO)n(C)c1=O | 20.3% [at 42.5 µM] (inactive) | –
28 | CC(C)Cn1cnc2c1c(=O)n(C)c(=O)n2C | 2% [at 42.5 µM] (inactive) | –
29 | NCC1(Cc2noc(=O)[nH]2)CCCCC1 | 10.6% (inactive) | –
30 | CC(C)NCC(O)c1ccc2ccccc2c1 (stereo not given) | -17.5% [at 42.5 µM] (inactive) | –
31 | CCCCOCC(C)O (stereo not given) | 31% (inactive) | –
32 | CC(=O)C(C)O (stereo not given) | 1.29% (inactive) | –
33 | CC(C)Nc1ccccc1 | 27.2% (inactive) | –
34 | c1ccc2c(CC3=NCCN3)cccc2c1 | 6.53% [at 42.5 µM] (inactive) | –
35 | CCCCCCCCCOC(=O)c1ccccc1C(=O)OCCCCCCCCC | 1.25% (inactive) | –
36 | COc1ccc2c(c1)c1c3n2CCN(C)C3=NCC1 | 8.24% [at 42.5 µM] (inactive) | –
37 | Cc1ccc2c(c1)C(=O)c1ccccc1C2=O | 11.5% (inactive) | –
38 | Cc1c(C(=O)c2c[nH]n(C)c2=O)ccc(S(C)(=O)=O)c1C1=NOCC1 | 2.19% [at 42.5 µM] (inactive) | –
39 | CCCCC1CCC(O)CC1 (stereo not given) | 17.5% (inactive) | –
40 | O=S(=O)(O)c1ccc2c(N=Nc3ccc(S(=O)(=O)O)c4ccccc34)c(O)c(S(=O)(=O)O)cc2c1 | 39.1% [at 8.39 µM] (inactive) | –
